Assay outcomes (PubChem)
SW480 rerep – A quantitative high throughput screen for small molecules that induce DNA re-replication in SW480 colon adenocarcinoma cells; Potency, µM (series often up to 46.1 µM), for inactives: top-dose re-replication activation, actives largely listed as activators; SW480 DNA re-replication, Hoechst DNA content imaging, 48 h; 340,000 tested, 1.8% active; note: % of control where 0% means no effect; nearly all actives have a fitted effect of over 55% in size
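Hoechst fluorescence of nuclei (405 nm excitation, 500-530 nm emission) measured by plate-scanning imager after 48 hr compound exposure at 37 C; re-replication scored as increased number of nuclei with elevated intensity.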
KB-V1 MDR tox – qHTS assay for MDR1-selective chemotherapeutics: Primary screen using the drug-selected MDR subline cells KB-V1; KB-V1 MDR cells viability, CellTiter-Glo, 72 h; Potency, µM (titrated, usually from 46.1 µM), usual class: cytotoxic; 400,000 tested, 3.4% active; note: % is set by controls: 0 for no effect and ±100 for the full control effect; nearly all actives have a fitted effect of over 60% in size
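In this primary screen, KB-V1 cells overexpressing P-gp are incubated with library compounds (lowest to highest concentration) for 72 h at 37 degrees C before a luminescent ATP viability read.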
KB-3-1 tox – qHTS assay for MDR1-selective chemotherapeutics: Primary screen using the parental adenocarcinoma cell KB-3-1. Potency, µM (highest dose often 46.1 µM), hits mostly cytotoxic. 400,000 tested, 1.4% active. AID 1347075, 2019. KB-3-1 viability, CellTiter-Glo ATP luminescence, 72 h; note: % is set by controls: 0 for no effect and ±100 for the full control effect; nearly all actives have a fitted effect of over 60% in size
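Screening of KB-3-1 cells (DMEM, 10% FBS, phenol-red free) ran from lowest to highest compound concentration; after 72 h at 37 °C viability was read luminescently and curves fitted.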
ELG1 DNA repair – qHTS screen for small molecules that inhibit ELG1-dependent DNA repair in human embryonic kidney (HEK293T) cells expressing luciferase-tagged ELG1. HEK293T ELG1-luciferase reporter, luminescence, 16 h; DNA damage induced by 5-fluorouridine. Potency, µM (titrated, usually from 46.1 µM), for the others: top-dose activity change, negative = inhibition, usual class: inhibitors. 330,000 tested, 2.3% active. AID 504467, 2011; note: % is set by controls: 0 for no effect and ±100 for the full control effect; nearly all actives have a fitted effect of over 55% in size
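Luminescence from the luciferase reporter, measured 30 min after ONE-Glo reagent at room temperature, was the read-out. Beforehand, 2,000 cells per well were exposed for 16 hr at 37 °C to 5-fluorouridine together with compound or vehicle.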
MCF10A rereplic – A quantitative high throughput screen for small molecules that induce DNA re-replication in MCF 10a normal breast cells. Potency, µM (titrated, usually from 46.1 µM), for the others: at the highest dose activity, positive = re-replication, usual class: activators. 350,000 tested, 2.9% active. MCF 10A DNA re-replication, Hoechst nuclear intensity, 48 h. AID 624296, 2012; note: % of control where 0% means no effect; nearly all actives have a fitted effect of over 50% in size
Numbers without * were called inactive; i = inactive; ? = inconclusive; nt = not tested or not shown; [ ] = dose if it differs, or a comment. This is a sample that favours compounds with a hit; in the whole collection about 8.1% have one here. Calls come from the whole dose curve; as a rule, active = well fitted curve in the direction sought with a large enough effect; inconclusive = small, poorly fitted or top-dose-only effect, or another doubt; inactive = no such curve, though single readings can be large; an effect the other way counts as inactive or inconclusive. Potency is the fitted concentration of half-maximal effect.

SMILES	SW480 rerep	KB-V1 MDR tox	KB-3-1 tox	ELG1 DNA repair	MCF10A rereplic
COc1ccc(OC)c(-c2cc(C(=O)Nc3c(C)nn(Cc4ccccc4C)c3C)no2)c1	7.6%	i	i	25.9µM*	-13.1%
Cc1ccc(Oc2nnc(-c3ccc(C)cc3)c3ccccc23)cc1	-0.8%	18.4µM*	?	?	-2.4%
COc1ccc(-c2noc(CCC(=O)O)n2)cc1	-5.2%	i	i	?	-26.7%
CCC(CCc1ccccn1)C(=O)c1ccccc1 (stereo not drawn)	17.3%	?	i	nt	11.8%
CCn1ncc(Br)c1C(=O)Nc1ccccc1OC	-0.5%	11.6µM*	13µM*	-12.5%	5.3%
CN(C)c1ccc(C2C=C(c3ccc(Cl)cc3OC(F)F)Nc3ncnn32)cc1 (stereo not drawn)	23.1µM*	11.6µM*	i	?	4.11µM*
CCC(=O)[C@@]1(C)[C@H](C)C[C@@H]2[C@@H]3CCC4=CC(=O)C=C[C@@]4(C)[C@H]3[C@H](O)C[C@]21C	-0.1%[20.6 µM]	nt	nt	nt	5.0%[20.6 µM]
CCCCOc1ncnc2c1[nH]c1ccc(C)cc12	-1.1%	7.31µM*	?	?	-2.0%
COc1ccc(Cn2c(=S)[nH]c3cc(OC)c(OC)cc3c2=O)cc1	0.3%	i	?	10.3%	?
CCC(=NCCc1c(C)[nH]c2ccc(OC(F)(F)F)cc12)C1=C(O)CC(c2ccccc2)CC1=O (stereo not drawn)	11.6µM*	2.91µM*	4.11µM*	?	?
COc1ccc(N2CCN(C(=O)c3[nH]c(C(F)(F)F)nc3-c3ccccc3)CC2)cc1	nt	i	i	nt	nt
O=C1ON=C(c2ccc(Cl)cc2)/C1=C/c1ccc(O)cc1	4.0%	20.6µM*	i	?	?
O=C(C1CCN(S(=O)(=O)c2c(Cl)cccc2Cl)CC1)N1CCCCCCC1	4.11µM*	i	i	?	0.3%
Brc1ccc(-c2cn3nc4c(nc3n2)CCCC4)cc1	-3.8%	i	i	?	2.3%
COc1ccc(N2CCN(C(=O)Cc3ncc(C(F)(F)F)cc3Cl)CC2)cc1	5.0%	20.6µM*	i	?	2.5%
CC(=O)Nc1ccc(S(=O)(=O)c2c(N)n(CCN3CCOCC3)c3nc4ccccc4nc23)cc1	-1.2%	i	i	25.7%	10.0%
O=C(NC(=S)NCc1ccccc1)c1ccccc1	-0.4%	i	i	3.1%	2.8%
Cc1cc(C)n2nc(SC(C)C(=O)N3CCCC3)nc2n1 (stereo not drawn)	-10.1%	i	i	21.0%	2.4%
COc1cc(/C=C(\C#N)c2nc(-c3cc4ccccc4oc3=O)cs2)ccc1O	-4.2%	i	i	?	0.92µM*
CC(=O)NNc1nc(-c2ccccc2)c2cc(Br)ccc2n1	-3.0%	i	i	18.7%	3.6%
CC(=O)NCC(=O)NC(Cc1ccccc1)C(N)=O (stereo not drawn)	-1.4%	?	i	17.9%	0.8%
CCN(C(=O)Cc1cccs1)c1nnc(-c2cc(OC)c(OC)c(OC)c2)s1	-9.3%	i	i	2.91µM*	3.9%
O=C(Nc1ccc(S(=O)(=O)Nc2ncccn2)cc1)c1cccc([N+](=O)[O-])c1	nt	i	i	nt	nt
COc1c(N2CCN(C(=S)Nc3ccc(F)cc3)C(C)C2)c(F)cc2c(=O)c(C(=O)O)cn(C3CC3)c12 (stereo not drawn)	2.8%	i	i	-8.0%	-3.8%
COCC(C)NC(=O)c1noc2c1CCc1cc(OC)ccc1-2 (stereo not drawn)	1.2%	16.4µM*	i	?	?
SMILES	SW480 rerep	KB-V1 MDR tox	KB-3-1 tox	ELG1 DNA repair	MCF10A rereplic
Cc1ccsc1/C=N/NC(=O)CN1CCN(S(=O)(=O)c2ccc(Br)cc2)CC1	nt	?	i	-9.3%	21.2%
COc1ccc(/C=N/NC(=S)Nc2ccccc2[N+](=O)[O-])cc1O	?	11.6µM*	?	?	?
Nc1ncnc2c1ncn2C1CCC(CO)C(O)C1 (stereo not drawn)	-5.2%	i	i	8.9%	-7.5%
C/C=C/COC(=O)c1[nH]c2c(c1C)C(=O)CC(c1ccco1)C2 (stereo not drawn)	?	i	i	-1.8%	?
CC(=O)CC(=O)NC(=NC1CCCCC1)Nc1nc(C)cc(C)n1	?	?	i	10.3µM*	?
S=C(Nc1ccccc1)N1CCC(Cc2ccccc2)CC1	-3.4%	i	11.6µM*	-15.7%	12.9%
Cc1nc(N2CCOCC2)c2c(C)c(C(=O)Nc3ccccc3C(F)(F)F)sc2n1	2.7%	?	i	16.4µM*	1.0%
Clc1ccc(Nc2ncnc3c2cnn3-c2ccccc2)cc1	-1.1%	?	i	?	-1.0%
CCSc1n[nH]c2nc3c(c(=O)n12)C1(CCCCC1)Cc1ccccc1-3	-3.2%	i	i	0.0%	5.17µM*
Cc1ccc(C(=O)Nc2ncc([N+](=O)[O-])s2)cc1	-7.0%	i	?	?	-5.6%
CCOC(=O)C1CCN(C(C(=O)NC2CCCCC2)c2ccc(OC)cc2)CC1 (stereo not drawn)	-3.1%	i	i	-1.3%	-14.6%
O=C(/C=C/c1ccco1)Nc1ccccn1	5.17µM*	?	5.8µM*	?	14.6µM*
C=CCOc1ccc2ccccc2c1CNCCCN1CCOCC1	3.0%	16.4µM*	i	0.6%	26.4%
O=C(Nc1nnc(C2CC2)s1)C1Cc2ccccc2CN1C(=O)c1ccco1 (stereo not drawn)	2.5%	i	i	-10.1%	-0.2%
Cc1ccc2cc3c(nc2c1)OCC3	8.2µM*	i	i	?	-5.3%
CC(=O)Nc1cc2c(cc1NC(=O)c1cnccn1)OCCO2	-1.6%	i	i	-0.1%	-1.6%
O=C(O)c1ccc(/C=N/Nc2ccc(C(F)(F)F)cn2)cc1	5.8µM*	i	i	?	11.6µM*
CC(=O)c1ccc(OCC(=O)N(C2CCCCC2)C2CCS(=O)(=O)C2)cc1 (stereo not drawn)	-9.2%	i	i	0.8%	4.4%
CCOC(=O)/C(=C/c1c(C)n(C)c2ccc([N+](=O)[O-])cc12)C(C)=O	?	?	23.1µM*	13µM*	14.6µM*
Cc1ccc(S(=O)(=O)NC2c3cccc4cccc(c34)C2Sc2nncn2C)cc1 (stereo not drawn)	2.1%	i	?	-2.0%	?
Cc1ccc(-c2cc(C(=O)NNC(=O)c3csc(N4CCOCC4)n3)c3ccccc3n2)cc1	5.6%	i	i	?	1.4%
CC1CCN(CCOCCOc2ccccc2-c2ccccc2)CC1	26.7%	11.6µM*	i	-18.2%	?
